FMDV inh = antivirals against foot and mouth disease virus. Potency, µM (highest dose often 57.9 µM), inactives show at the top dose activity change, negative = inhibition, actives largely listed as inhibitors. FMDV antiviral cell-based qHTS. actives 1.2% (n = 410,000). AID 1159524; calls by dose curve; tested in HEK293T cells; also: read-out not given here; nearly all actives have a fitted effect of over 45% in size
HCV inhibitor = HCV inhibition; Huh7.5.1 HCVcc-Cre infection, luciferase reporter, 44 h; Potency, µM (titrated, usually from 41.8 µM), for the others: top-dose activity change, negative = inhibition, most hits filed as inhibitors; actives 3.4% (n = 340,000); AID 651820
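A cell-based infection assay in which seeded cells (1,000 per well) receive test compound after 4 h, are inoculated with HCVcc-Cre at approximately 0.5 moi, and are incubated 44 h before luminescence detection.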
MARV entry inh = inhibitors of Marburg virus binding or cell entry; AID 540276; actives 1.8% (n = 300,000); Potency, µM (doses to about 37.8 µM), for the others: at the top dose activity change, negative = inhibition, usual class: inhibitors; Marburg virus pseudotyped entry inhibition, cell reporter; calls by dose curve; tested in HEK293 cells
LASV entry inh = blocks Lassa virus binding to or entry into cells | AID 540256 | Lassa virus pseudotype entry inhibition, cell reporter | actives 1.2% (n = 300,000) | Potency, µM (top dose mostly 37.9 µM), for inactives: at the highest dose activity change, negative = inhibition, usual class: inhibitors; calls by dose curve; tested in HEK293 cells; also: nearly all actives have a fitted effect of over 50% in size
Sm TGR inh = S. mansoni TGR enzyme inhibition; Q962Y6; purified TGR, DTNB reduction, TNB absorbance 405 nm; Potency, µM (titrated, usually from 114 µM), for inactives: at the highest dose activity change, negative = inhibition, actives largely listed as inhibitors; actives 3% (n = 360,000); also: nearly all actives have a fitted effect of over 60% in size
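First, TGR (20 nM dispensed) and NADPH were mixed with compound. Second, a 15 min room-temperature incubation followed. Third, further NADPH and then DTNB were added to start the reaction. Finally, TNB absorbance was monitored kinetically.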
RE007 growth inh = less growth of the S. pombe RE007 Vpr strain; actives 0.21% (n = 360,000); S. pombe RE007 Vpr strain, BacTiter-Glo ATP luminescence, 24 h; Potency, µM (titrated, usually from 92.2 µM), without a hit: at the highest dose activity change, negative = less growth, actives largely listed as inhibitors; active = well fitted falling curve with a large enough effect; inconclusive = small, poorly fitted or top-dose-only effect; inactive = no such curve, though single readings can be large or run the other way; also: nearly all actives have a fitted effect of over 50% in size
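Fission yeast RE007 carrying one integrated HIV-1 vpr copy, seeded at OD 0.01 in PMG+AL medium with 23 nL pinned compound. Grown 24 h at 30 degrees; viability read by BacTiter-Glo luminescence after 5 min.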
Numbers without * were called inactive; ? = inconclusive; . = not tested or not shown; [ ] = dose if it differs, or a comment. An excerpt weighted towards active compounds, which were near 7.2% of everything screened. Unless noted, calls follow the shape of the dose curve; as a rule, active = well fitted curve in the direction sought with a large enough effect; inconclusive = small, poorly fitted or top-dose-only effect, or another doubt; inactive = no such curve, though single readings can be large; an effect the other way counts as inactive or inconclusive. % is scaled to controls: 0 for no effect and ±100 for the full control effect; potency is read from the fitted curve at half-maximal effect.

SMILES	FMDV inh	HCV inhibitor	MARV entry inh	LASV entry inh	Sm TGR inh	RE007 growth inh
O=C(CNC(=O)c1ccccc1)OCc1cc(=O)n2ccsc2n1	4%	.	.	-21%[46.1 µM]	7%	.
COCC1CCN(C(=O)c2cc(COc3cccc4cnccc34)on2)CC1	?	7.1µM*	-16%[46.1 µM]	-9%[46.1 µM]	2%	-2%
CCOc1cc(/C=N/NC(=O)C(N)=O)cc(Br)c1O	-8%	11%	?	?	50µM*	-5%
Cc1ccccc1Cn1nnc2c(=O)[nH]c(C3CCN(C(=O)c4ccccc4)CC3)nc21	-11%	.	0%[46.1 µM]	-29%[46.1 µM]	3%	.
CN(C(=O)CSc1nc2ccc(NC(=O)COc3ccccc3Cl)cc2s1)c1ccccc1	?	.	-7%[46.1 µM]	17%[46.1 µM]	5%	.
CCOC(=O)c1ccccc1NC(=O)CN(c1ccccc1)S(=O)(=O)c1ccc(OCC)cc1	-23%	.	2%[46.1 µM]	-14%[46.1 µM]	-5%	.
O=C(Nc1nc(-c2ccc(S(=O)(=O)N3CCCCCC3)cc2)cs1)c1cccs1	10µM*	?	?	-12%	1%	-16%
CCc1cc2c(nc1CC)CCN(CCC(C)=NO[C@@H]1O[C@H](COC(C)=O)[C@@H](OC(C)=O)[C@H](OC(C)=O)[C@@H]1OC(C)=O)C2	.	.	-19%[14.2 µM]	.	.	.
O=c1c2ccccc2nc(/C=C/c2cc(Br)ccc2O)n1CCCO	25µM*	?	?	10µM*	-12%	7%
CN(C)Cc1nc2ccccc2c(=O)n1Cc1nc(-c2cc3ccccc3o2)cs1	-28%	?	11µM*	-2%	-8%	10%
O=C(Cc1ccccc1)N(Cc1cccnc1)c1nc2c(F)cc(F)cc2s1	-3%	.	.	13µM*	6%	.
CCOc1ccc(CCNC(=O)CCn2c(=O)c3cccn3c3ccc(F)cc32)cc1	-6%	.	.	?	8%	.
CCc1c(C(=O)NCCc2cccc(C)c2)[nH]c(C)c1C(C)=O	23%	-21%	?	3.5µM*	-7%	11%
Cc1ccc(S(=O)(=O)NC2CC(C)(C)NC(C)(C)C2)c(C)c1C	-6%	?	-30%	2%	3%	8%
O=C1CC(SCc2nc3ccccc3[nH]2)C(=O)N1c1ccc(F)cc1 (centres undefined)	-1%	-14%	12%	15%	45µM*	?
CC1CCN(c2cc3c(cc2F)c(=O)c(S(=O)(=O)c2ccc(Cl)cc2)cn3C)CC1	-21%	.	.	4%[46.1 µM]	2%	.
O=C(Nc1ccc(Cl)cc1)Nc1nnc(CSCc2ccc(Cl)cc2)s1	?	5µM*	.	.	-8%	2%
COc1ccc(-c2csc(Nc3ncccc3C)n2)cc1OC	25%	2.2µM*	1%	?	0%	1%
COc1ccc(OC)c(CN2CCN(C(=O)c3cccc(S(=O)(=O)Nc4ccc(C)cc4)c3)CC2)c1	-25%	10µM*	?	-4%[46.1 µM]	-6%	-6%
COc1ccc(NC(=O)C2CCN(Cc3cnn(-c4ccccc4)c3-n3cccc3)CC2)cc1OC	?	?	?	-4%	-4%	-1%
COc1ccccc1N1CCN(CCCNC(=O)c2nnc(Cc3c(F)cccc3Cl)o2)CC1	-16%	.	-1%[46.1 µM]	-2%[46.1 µM]	1%	.
Cc1cc(Oc2ccc(-c3ccccc3)cc2)nc(N2CCOCC2)n1	?	-8%	11µM*	4µM*	3%	1%
CSc1nnc(C)c(=O)n1COC(=O)/C=C/c1ccc2c(c1)OCO2	-11%	-11%	2%[46.1 µM]	5%[46.1 µM]	25µM*	12%
NC(=O)[C@@H]1CC2(CC(c3cccc(NC(=O)COc4ccc(Cl)cc4)c3)=NO2)CN1C(=O)COc1ccc(Cl)cc1 (some centres undefined)	0%	10µM*	.	.	1%	-2%
CC(OC(=O)c1ccc(-c2ccc([N+](=O)[O-])cc2)o1)C(=O)NC(N)=O (centres undefined)	0%	-1%	8%[46.1 µM]	-8%	4.5µM*	2%
SMILES	FMDV inh	HCV inhibitor	MARV entry inh	LASV entry inh	Sm TGR inh	RE007 growth inh
Cn1ncc2c(=S)[nH]c(=S)[nH]c21	-17%	.	.	.	.	20%
N#Cc1cc(NC(=O)c2ccc(Cl)cc2)ccc1Sc1ccccc1	-11%	.	.	.	.	40%
COc1cccc(OC)c1Cn1nnc2c(=O)[nH]c(C3CCN(C(=O)c4ccccc4)CC3)nc21	-4%	.	?	7%[46.1 µM]	-1%	.
CCOc1ccc(-c2cc(C(=O)NCCc3ccc(C)cc3)c3ccccc3n2)cc1	27%	.	.	16%[46.1 µM]	5%	.
Cc1ccc(NNC(=O)c2ccno2)cc1C	-2%	?	-9%	?	50µM*	67%
O=C(Nc1nc(-c2nc3ccccc3s2)cs1)c1ccc(S(=O)(=O)N2CCOCC2)cc1	?	11µM*	?	-80%	0%	-17%
O=C(C=Cc1ccco1)c1ccc2ccccc2c1	-13%	-28%	?	?	.	-7%
Cc1ccc(C)c(N2CCN(C(=O)c3cnn(-c4ccccc4Cl)c3C3CCN(C(=O)OC(C)(C)C)CC3)CC2)c1	?	.	.	?	1%	.
Nc1ncnc2c1nc(Br)n2C1O[C@H]2COP(=O)(O)O[C@@H]2C1O (some centres undefined)	.	.	3.2µM*	.	.	.
Cc1ccc2c(c1)CN(CCNC(=O)C(C)Oc1ccccc1)CC(C)O2 (centres undefined)	-8%	.	.	.	.	.
COC(=O)C1CCN(Cc2ccc3c(c2)CN(C(=O)c2ncc(C)[nH]2)CCO3)CC1	-12%	.	.	.	.	.
Oc1ccc(/C=N\Nc2nncc(-c3ccccc3)n2)cc1	-6%	?	.	.	4%	-9%
COc1cc(/C=C(/C(=O)O)c2ccc(-c3ccccc3)cc2)cc(OC)c1OC	26%	-4%	?	-10%[46.1 µM]	4%	21%
O=C(CNC(=O)C12CC3CC(CC(C3)C1)C2)N1CCN(S(=O)(=O)/C=C/c2ccccc2)CC1	40µM*	-1%	-17%	?	2%	-14%
Cc1ccc(NC(=O)C2CCN(S(=O)(=O)c3ccc4c(c3)CC(C)N4C(=O)C3CCC3)CC2)nc1 (centres undefined)	?	8.9µM*	?	?	7%	16%
CN(C)CCCN(C(=O)c1cc2ccccc2oc1=O)c1nc2ccc(F)cc2s1	1%	?	-7%	7%	5%	27%
COc1ccc(C(C(=O)NCC2CCCO2)N(Cc2cccs2)C(=O)c2snc(C(N)=O)c2N)cc1 (centres undefined)	-10%	?	3.2µM*	?	3%	-8%
COc1ccc(OC)c(S(=O)(=O)Nc2ccc(O)c3ccccc23)c1	15%	?	?	?	10µM*	4%
COC(=O)C1=C(N)Oc2cc(C)n(Cc3ccco3)c(=O)c2C1c1cccc(Cl)c1 (centres undefined)	0%	8.9µM*	?	-21%	-17%	2%
CN1CC[C@@]2(CCCN(C(=O)c3cccc(F)c3)C2)C1	-13%	.	.	.	.	.
CCOC(=O)C1=C(CC)OC(N)=C(C#N)C1c1ccc(OC)c(OC)c1OC (centres undefined)	7%	-3%	1%[46.1 µM]	?	?	18%
Cc1ccc(-n2c3c(cc(C(=O)NCc4ccco4)c2=O)C(=O)CC(C)(C)C3)cc1	-19%	15%	-23%	11%	22µM*	0%
Cc1ccc(S(=O)(=O)N(C)CC(=O)Nc2cccc(C)n2)cc1	-22%	-3%	-12%	-5%	0%	-1%
O=[N+]([O-])c1ccc(N2CCOCC2)cc1O	5%	-3%	-1%[46.1 µM]	-2%[46.1 µM]	-1%	3%

Assay outcomes deposited in PubChem BioAssay by National Center for Advancing Translational Sciences (NCATS).
